Screening results (PubChem BioAssay)
The list is not random: actives were taken first. Their share in the collection is about 4.1%.
TWEAK Fn14 block: inhibitors of TWEAK-Fn14 signaling, primary screen, luciferase reporter cells, uHTS. actives 2% (n = 360,000). inhibition, % at 10 µM. AID 1159606, 2016. TWEAK-stimulated Fn14 reporter cells, luciferase luminescence, 8 h; in the data active = inhibition above about 50%
LMP1 NFkB inh: EBV LMP1-driven NF-kappaB luciferase reporter inhibitors, primary screen, cell-based, luminescence, single point; actives 0.69% (n = 350,000); inhibition, % at 12.5 µM; LMP1-induced NF-kappaB luciferase reporter cells; in the data active = inhibition above about 41%; inconclusive = no clear call, values can overlap the other calls;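 also: 0% = neutral control wells and 100% = reference inhibitor control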
TRPM1 prom inh: inhibitors of MITF-dependent TRPM1 promoter reporter, primary screen, cell-based, SK-MEL-5, single point, luciferase | inhibition, % at 12.5 µM | SK-MEL-5 TRPM1 promoter luciferase, 24 h | actives 0.83% (n = 330,000) | AID 488899, 2010;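 active = mean inhibition across replicates of 60% or more, whatever share of single replicates reaches that level; inconclusive = some that reach 60%, reason not given; inactive = mean inhibition across replicates below 60%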
TROY signal inh: inhibitors of TROY-driven NF-kB signaling, primary screen, Q293 LMP1-TROYcd cells, NF-kB luciferase, uHTS; Q293 LMP1-TROYcd NF-kB luciferase reporter, 4 h; inhibition, % at 10 µM; actives 0.98% (n = 360,000);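 active = compounds whose plate-normalised and pattern-corrected inhibition of the luciferase reporter signal at the single screening dose is 50% or more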
Peg3 prom inh: Peg3 promoter-driven luciferase inhibitors, primary screen, cell-based, HeLa, luciferase luminescence; HeLa PEG-Prom luciferase reporter, overnight; inhibition, % at 20 µM; actives 1.7% (n = 360,000); AID 588405, 2011;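 active = inhibition of at least 50% at 20 µM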
Shn3 3UTR inh: reduction of Shn3 3'UTR firefly luciferase signal, primary screen, Schnurri-3 inhibitor project, cell-based, Clone20 osteoblasts, set 2; Clone20 osteoblast Shn3 3'UTR firefly luciferase, 24 h; inhibition, % at 12.5 µM; actives 0.52% (n = 360,000); AID 588674, 2011;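 active = mean inhibition of at least 75% with every replicate also reaching 75%; inconclusive = mean inhibition at least 75% but some replicate below; inactive = mean inhibition below 75%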;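 also: 0% = median of neutral control wells and 100% = pilot-screen positive control compound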
An asterisk follows results filed as active; ? = inconclusive; nt = no result shown.

SMILES	TWEAK Fn14 block	LMP1 NFkB inh	TRPM1 prom inh	TROY signal inh	Peg3 prom inh	Shn3 3UTR inh
CC(NC(=O)[C@@H](C)NC(=O)[C@@H]1Cc2ccccc2CN1C(=O)OC(C)(C)C)c1ccccc1 (stereo partly drawn)	7	-10	-7	11	-5	-13
Cc1n[nH]c(C)c1S(=O)(=O)Nc1ccc2c(c1)OCCO2	82*	29	-2	63*	-15	43
O=C(Nc1nc2c(Br)cc(Br)cc2c(=O)s1)c1ccco1	62*	-4	-9	4	23	nt
O=C(Nc1ccc2oc(-c3ccccc3F)nc2c1)c1ccc2c(c1)OCCO2	72*	1	-13	60*	-77	-50
COCCN(Cc1ccco1)C(=O)Cn1ncc2c(=O)oc3ccccc3c21	1	5	-2	19	7	13
COc1ccccc1C#Cc1ccc2c(=O)c3ccccc3n(C)c2c1	45	-3	-24	-9	-22	14
Cn1ccc2c(-c3cccc(C=O)c3)cc3c(c21)C1CCC3C1 (stereo not drawn)	48	nt	nt	65*	20	8
COc1ccccc1-c1ccccc1C1=CC(=O)CC(C)(C)C1=O	9	61*	nt	0	15	11
Cc1csc(NC(=O)c2cc3c(s2)CCCCC3)n1	95*	38	47	77*	58*	70
O=C(Nc1nc2ccccc2[nH]1)c1cc(F)cc(F)c1	-6	-6	-48	-8	-365	-39
CCOC(=O)c1cnc2ccccc2c1Nc1ccc2c(c1)OCCO2	92*	14	31	77*	21	43
Cc1occc1C(=O)N(Cc1nc(-c2ccccc2)no1)C(C)C	-1	17	5	-16	2	7
C=CCSC1=NC(=O)/C(=C/c2cccs2)S1	-37	-22	4	-75	53*	-4
CCN(CC(=O)Nc1ccc(NC(C)=O)cc1)C(=O)CN1C(=O)NC(C)(c2ccc3ccccc3c2)C1=O (stereo not drawn)	-2	-9	-2	3	4	0
CCOC(=O)c1c(NC(=O)C(NCCN(C)C)c2ccccc2)sc2c1CCCC2 (stereo not drawn)	-23	-9	76*	-29	106*	-8
O=C(NCC1CCCN1S(=O)(=O)c1cccs1)c1ccc(F)cc1 (stereo not drawn)	-3	-5	-10	-14	-23	-15
Cc1ccc(S(=O)(=O)NC(CC(C)C)C(=O)Oc2ccc3c4c(c(=O)oc3c2)CCC4)cc1 (stereo not drawn)	34	-2	5	69*	10	14
COc1ccc(OC)c(S(=O)(=O)Nc2cccc3c(O)cccc23)c1	3	nt	nt	1	25	-11
Cc1cccc(NC(=O)c2sc(C)nc2C)c1	-22	-10	-30	-44	-111	-39
CC1=NN(c2ccccc2)C(=O)/C1=C\C=C\c1ccccc1	94*	nt	nt	49	71*	15
Cc1cc(C)n(-c2nc(Nc3ccccc3C(F)(F)F)nc(-n3nc(C)cc3C)n2)n1	81*	33	7	79*	86*	97*
CCOc1ccc(Br)cc1S(=O)(=O)NCC(c1ccc(OC)cc1)N1CCOCC1 (stereo not drawn)	4	-6	nt	-12	4	-8
Cc1cccc(CN2CCc3c([nH]c4ccccc34)C2)c1	6	13	18	21	17	-2
COc1ccc(CN2C3CCCC2CC(NC(=O)Nc2ccccc2C)C3)cc1 (stereo not drawn)	62*	2	-14	13	-9	2
CC[C@]12C(=O)N(C)C[C@H]([C@@H]3C(=O)N(C)C(=O)[C@@H]31)N2C(=O)c1ccc(F)cc1	-3	2	-9	5	0	-1
SMILES	TWEAK Fn14 block	LMP1 NFkB inh	TRPM1 prom inh	TROY signal inh	Peg3 prom inh	Shn3 3UTR inh
NC(N)=NN=C(c1ccc(F)cc1)c1ccc(C(F)(F)F)cc1	56*	-10	103*	17	99*	-11
CC(C)(C)NC(=S)Nc1ccc(Nc2ccccc2)cc1	56*	3	-9	-61	-48	16
CNC(=O)c1sc(N2N=C3/C(=C/c4ccccc4)CCCC3C2c2ccccc2)nc1C (stereo not drawn)	58*	12	3	30	2	34
O=c1c2ccccc2sn1-c1cccc(Cl)c1	8	-1	nt	10	-42	-15
O=C1c2ccccc2C(=O)N1CCN1CCOCC1	-9	-5	12	0	-1	1
NC(Cc1ccc(Cl)cc1)c1csc(Nc2ccc(-c3ccccc3)nn2)n1 (stereo not drawn)	-9	nt	nt	-5	99*	9
O=C(NC12CC3CC(CC(C3)C1)C2)c1ccc(Br)o1	2	8	-2	-27	-7	35
CCOc1ccc(S(=O)(=O)NC(C)C(=O)NCc2cccnc2)cc1 (stereo not drawn)	17	-2	7	3	3	-9
O=C(CN(C1CC1)S(=O)(=O)c1ccc(S(=O)(=O)NC2CCCCC2)cc1)Nc1ccccc1	24	8	-6	30	26	7
COc1cc2nc(NC(=O)c3ccc(F)cc3Cl)sc(=O)c2cc1OC	64*	3	-28	-4	17	10
COc1ccc(C(=O)N/N=C\c2coc3ccc(Cl)cc3c2=O)cc1	30	3	10	11	-2	-4
CC(C)OC(=O)c1sc2nc(-c3ccccc3)ccc2c1N	91*	-62	5	80*	-87	-8
Cc1cc(C)cc(N(C(=O)c2csnn2)C(C(=O)NC(C)(C)C)c2cccnc2)c1 (stereo not drawn)	-8	6	-3	-3	5	15
COc1ccc(-n2c(-c3cc(-c4ccccc4)sc3N)n[nH]c2=S)cc1	-25	-10	-15	-18	87*	-19
O=C(O)CN1C(=O)COc2ccc(S(=O)(=O)N3CCCCCC3)cc21	-3	5	6	2	0	-5
COc1cc(NC(=O)c2cccc3c2C(=O)N(C2CCCCC2)C3)cc(OC)c1OC	3	10	11	6	44	25
COc1ccccc1-n1c(SCC(=O)NC2CC2)nc2ccccc2c1=O	17	-7	4	-9	9	-11
CN1CCN(Cc2c(C(=O)N/N=C/c3cccc(Br)c3)nnn2-c2nonc2N)CC1	3	0	77*	11	41	-1
